PubChem BioAssay AID623868 (Vanderbilt High Throughput Screening Facility, 2012)
In all, about 2,100 compounds went through this assay and about 760 (36%) were called active. Only a sample is shown. A number with no mark means an inactive call.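 The calls were made as follows: active = thallium-flux fluorescence traces judged by eye to show enhanced or reduced glutamate response, manual score 1 or -1, so both directions (some results past the limit were not filed as active); inactive = the rest, including fluorescent or raised-baseline compounds.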

assay: thallium influx changes without GIRK channels – cell-based, HEK-293 rmGlu8, no GIRK, thallium flux, counter-screen for GIRK activator project, confirmation (AID 623868); settings: thallium flux fluorescence, at 10 µM, actives lie on both sides, codes: 1 enhancer, -1 blocker, 0 none, thallium stimulus containing EC20 glutamate;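 also: extra codes mark interference with 3 for fluorescent and 4 for baseline rise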

Row | Structure (SMILES) | manual score
1 | CCCCOC(=O)Nc1ccc(C(=O)OCCC)cc1 | 0
2 | CC(=O)CN1Cc2ccccc2/C1=N\C(=O)Nc1ccccc1 | 0
3 | COC(=O)c1c(NS(=O)(=O)Cc2ccccc2)sc2c1CCCC2 | 1 (active)
4 | O=S(=O)(c1ccccc1)N1CCN(C(=S)Nc2ccc(F)cc2)CC1 | 0
5 | CCOc1ccc(N2C(=O)c3ccccc3C2O)cc1 (centres undefined) | 0
6 | O=c1c2cccnc2[nH]c(=S)n1Cc1ccccc1 | 1 (active)
7 | S=c1[nH]nc(-c2ccco2)n1/N=C/c1ccc(Cl)cc1Cl | 1 (active)
8 | COC(=O)C(C)Sc1nc2c(c(=O)n(C)c(=O)n2C)n1Cc1cccc(C)c1 (centres undefined) | 0
9 | O=C(NC(=S)NCCC1=CCCCC1)c1cncc(Br)c1 | 1 (active)
10 | O=C(NC(=S)N(CCc1ccccc1)CCc1ccccc1)c1ccco1 | 1 (active)
11 | O=C(c1cccc(F)c1)N1CCN(Cc2ccco2)CC1 | 0
12 | CCC(c1nnnn1Cc1ccc(OC)cc1)N(CCCO)Cc1cc2cc3c(cc2[nH]c1=O)OCO3 (centres undefined) | 0
13 | CC(/C=C\c1cccnc1)=C/C(=O)O | 0
14 | COC(=O)c1ccc(-n2c(C)cc(C(=O)CSc3ccc(NC(C)=O)cc3)c2C)cc1 | 0
15 | CCCCN1C(=O)c2ccccc2C1C(=O)NC1CCCC1 (centres undefined) | 0
16 | COc1ccccc1NC(=O)COc1ccc(C(F)(F)F)cc1[N+](=O)[O-] | 0
17 | CCCn1c(SCc2nc3sc(C)c(C)c3c(=O)[nH]2)nc2ccccc2c1=O | 1 (active)
18 | CCOC(=O)CSc1nc(C)c2cc(OC)ccc2n1 | 0
19 | CCOc1ccccc1C1CC(=O)NC(SCC)=C1C#N (centres undefined) | 0
20 | Cc1ccc(NC(=O)Cc2ccccc2Cl)cc1S(=O)(=O)N(C)C | 0
21 | COc1ccc2nc(N3C(=O)/C(=C/c4ccccc4)NC3=S)sc2c1 | 1 (active)
22 | Cc1cccc(NC(=O)NC(C)CCc2ccccc2)c1 (centres undefined) | 0
23 | Cc1ccc(C)n1-c1ccc(C(=O)NN)cc1 | 0
24 | CCn1nc(C(=O)OCC(=O)c2c[nH]c3ccccc23)c2ccccc2c1=O | -1 (active)
25 | CCCCNC(=S)N=Nc1c(O)n(Cc2ccccc2)c2ccccc12 | 1 (active)

Row | Structure (SMILES) | manual score
26 | Clc1ccc(Cc2ccc(SCc3ccccc3)nn2)c(Cl)c1 | 0
27 | CCc1nnc(NS(=O)(=O)c2ccc(NC(=S)NC(=O)c3ccccc3)cc2)s1 | 0
28 | CC1=CC(=O)OC1Cc1ccncc1 (centres undefined) | 0
29 | COC(=O)c1sc(NC(=S)NC(=O)c2ccccc2Cl)nc1C | 1 (active)
30 | COc1ccc(CNC(=O)CSCc2ccccc2Cl)cc1 | -0.5
31 | CCOc1ccc(Nc2ncnc(N)n2)cc1 | 0
32 | NC(=O)COc1ccc(C2c3c(oc4ccccc4c3=O)C(=O)N2CC2CCCO2)cc1 (centres undefined) | 0
33 | Cc1ccc(NC2=NC(=S)N(CC#N)C23CCCCC3)cc1 | 1 (active)
34 | O=C(Nc1nnc(SCc2ccc(F)cc2)s1)C1CC(=O)N(c2ccc3c(c2)OCCO3)C1 (centres undefined) | 0
35 | Nn1c(SC/C=C/c2ccccc2)nnc1-c1ccccn1 | 0
36 | CCCn1c(NCc2ccc(N(C)C)cc2)nc2ccccc21 | 0
37 | CCN(CC)C(=O)CSc1nc2ccccc2c(=O)n1-c1ccccc1OC | -1 (active)
38 | CC1CCN(c2ccc(/C=N/n3nnnc3N)cc2[N+](=O)[O-])CC1 | 0
39 | CCOC(=O)c1ccccc1NC(=O)CSc1nnc(COc2ccccc2C)n1C | -1 (active)
40 | O=C(c1ccc2c(=O)n(C3CCCC3)c(=S)[nH]c2c1)N1CCc2ccccc21 | 0
41 | CCn1c(-c2cc3c(C(F)(F)F)nn(C)c3s2)n[nH]c1=S | 0
42 | CCCCNC(=S)NC(=O)c1ccc(Cl)cc1Cl | 1 (active)
43 | COC(=O)c1cc2sccc2n1CC(=O)N1CCCc2ccccc21 | 0
44 | CN(C)c1ccc(/C=N\NC(=S)SCN2C(=O)C3CCC(C)(C2=O)C3(C)C)cc1 (centres undefined) | 0.5
45 | Cc1sc2ncnc(SCc3ccco3)c2c1C | 0
46 | CN(C)CCCOc1nc2c(c(=O)n(C)c(=O)n2C)n1C | 1.5
47 | O=C(NC(=S)N1CCCCC1)C12CC3CC(CC(C3)C1)C2 | 1 (active)
48 | S=c1[nH]nc(CSc2nc3ccccc3s2)n1C1CCCCC1 | 1 (active)
49 | COc1ccc(C(=O)CC(=O)C(=O)NCCc2cccc(C)c2)cc1 | 0.5
50 | O=C(N/N=C1\CCCc2ccccc21)c1ccc([N+](=O)[O-])cc1 | 1 (active)

Row | Structure (SMILES) | manual score
51 | Cc1ccc(OCC(=O)N/N=C\c2ccc(-c3cccc(C(=O)O)c3)o2)c(C)c1 | 0
52 | COc1ccc(OC)c(Nc2ncnc3c2cnn3-c2cccc(C)c2)c1 | 0
53 | CCCCN(CCCC)C(=S)NC(=O)C(C)(C)C | 1 (active)
54 | CCCCn1nc(C(=O)N2CCc3ccccc32)c2ccccc2c1=O | 0
55 | CCOC(=O)N1CCN(C(=O)c2oc3ccc(S(=O)(=O)N4CC(C)CC(C)C4)cc3c2C)CC1 (centres undefined) | 0
56 | CCN(CC)C(=O)CN(c1ccc2c(c1)OCO2)S(C)(=O)=O | 0
57 | CCc1c(C)nc(SCC(=O)N2CCc3ccccc32)[nH]c1=O | 0
58 | O=C(Nc1nnc(-c2ccc3c(c2)CCCC3)o1)c1ccccc1Cl | 1 (active)
59 | Cc1ccc(C)c(N=C2CCCN2Cc2ccccc2)c1C#N | -1 (active)
60 | C=C(C)CNC(=S)N/N=C1\CCCCc2ccccc21 | 0
61 | O=C(CCCc1nc(-c2ccc(Cl)cc2)no1)N1CCOCC1 | 0
62 | CC1CCCCC1n1c(=S)[nH]c2ccccc2c1=O (centres undefined) | 1 (active)
63 | O=C(Oc1c(Cl)cc(Cl)c2cccnc12)c1ccco1 | 1 (active)
64 | Cn1c(=O)cc(OCCCC(=O)NCc2ccc3c(c2)OCO3)c2ccccc21 | 0
65 | CN1CCN(C(=O)Nc2cccc3ccccc23)CC1 | 0
66 | O=C(Cc1ccccc1)N/N=C/c1cccn1-c1ccc([N+](=O)[O-])cc1 | 0
67 | COC(=O)c1ccc(CSc2nc3c(c(=O)n2-c2ccc(F)cc2)SCC3)o1 | -1 (active)
68 | Cc1onc(-c2ccccc2)c1C(=O)NNC(=S)NC(=O)c1ccc(Br)cc1 | 1 (active)
69 | CCOC(=O)C(CC)n1cnc2c(nnn2-c2ccc(OC)cc2)c1=O (centres undefined) | -1 (active)
70 | CC(=O)Nc1ccc(NC(=O)CSc2nccn2Cc2ccccc2)cc1 | 0
71 | CC(C)(C)OC(=O)COc1cc(O)c2c(=O)cc(-c3ccccc3)oc2c1 | 0
72 | N#Cc1ccc(-c2csc(NC3=NCCCCC3)n2)cc1 | 0
73 | N#C/C(=C\c1ccc(N2CCOCC2)o1)c1nc2ccccc2[nH]1 | 3
74 | N#CCCn1nc(-c2ccc(Cl)cc2)cc1Nc1ccccc1NC(=O)C(F)(F)F | 0
